Records with an inconclusive call do not appear. Where a call stands in place of a potency, no number is given. Calls of active or inactive are those of the source. The call rests on the fitted dose curve; in most records, active means well fitted cell-killing curve with a large enough effect; inconclusive means small, poorly fitted or top-dose-only effect, or effect the other way; inactive means flat fitted curve, though single readings scatter.
Test: qHTS for Inhibitors of Ubiquitin-specific Protease USP2a Using CHOP2 as the Reporter: Cytotox Assay (AID 652170); further: nearly all actives have a fitted effect of over 70% in size
Details: HCT116 viability, CellTiter-Glo luminescence, 72 h; series mostly up to 46.1 µM
Description: Homeostasis of cellular proteins is maintained through a combination of synthesis and degradation. The pathway that accounts for the majority of protein degradation is the ubiquitin-proteasomal pathway. Ubiquitin (Ub) is highly conserved in all cells and the generation of a multi-Ub chain typically targets proteins for degradation by the proteasome. However, ubiquitination is highly reversible and dynamic. Deubiquitination, the reverse process, is catalyzed through the action of enzymes referred to as isopeptidases or deubiquitinating enzymes (DUBs). This group of enzymes is collectively responsible for maintaining adequate pools of free ubiquitin and regulating the ubiquitination status of cellular proteins. The class of DUBs referred to as the ubiquitin-specific proteases (USP) family functions endoproteolytically to cleave Ub chains from a wide range of protein substrates. USP2a deubiquitinates fatty acid synthase (FASN) which has recently been identified as an emerging oncology target. To identify inhibitors of USP2a a cell-free qHTS assay was employed. Confirmed qHTS active compounds were tested for cytoxicity in HCT116 cells (human colon cancer cells) using the Cell Titer Glo luciferase-coupled ATP detection system from Promega. This assays monitors cell proliferation by quantitating the amount of ATP present by luciferase, which in the presence of ATP converts […]. A compound that inhibits cell proliferation would result in a decrease in luminescence. The data were normalized to control columns representing maximum signal (cells with DMSO) and background (no cells with DMSO). The cells were cultured in DMEM with 10% FBS and plated in white solid-bottom tissue-culture treated plates. NIH Molecular Libraries Probe Centers Network [MLPCN] NIH Chemical Genomics Center [NCGC] MLSCN Grant: MH079852 PI Name: Benjamin Nicholson, Progenra Inc, Malvern, PA
5 uL of HCT116 (600 cells/well) were plated into a 1536 well plate and then incubated for 6 hr at 37 deg C, 5% CO2. Compounds are added through pinning before the plate is incubated for 72 hr at 37 deg C, 5% CO2. Then, 3 uL of Cell Titer Glo is added, the plate is left at RT for 10 min, before luminescence is detected using the ViewLux.
Potency means the concentration at half of the fitted maximal effect.

Compound	Potency
Cc1ccc(-c2cc(C(=O)Nc3ccc(Cl)cc3)c3ccccc3n2)cc1C	inactive
O=S(=O)(Nc1nccs1)c1ccc(Nc2nc(-c3ccc(F)cc3)cs2)cc1	inactive
O=C(Nc1nc(-c2ccccc2)cs1)c1ccncc1NS(=O)(=O)c1ccc(F)cc1	inactive
O=C(Nc1nc(-c2ccccc2)cs1)c1ccncc1NS(=O)(=O)c1ccccc1F	inactive
Cc1ccc(S(=O)(=O)Nc2ccc(OC(F)(F)F)cc2C(=O)Nc2nc(-c3ccccc3)cs2)cc1	5.9 µM (active)
Cc1ccc(-c2cc(C(=O)Nc3ccc(S(=O)(=O)Nc4ccncc4)cc3)c3ccccc3n2)cc1C	inactive
CCCCC1CCC(C(=O)Nc2ccc(S(=O)(=O)Nc3cc(C)on3)cc2)CC1 (stereo not given)	inactive
N#Cc1cnc(NS(=O)(=O)c2ccc(NC(=O)Cc3ccc(F)c(Cl)c3)cc2)s1	inactive
CCCc1ccc(C(=O)Nc2ccc(S(=O)(=O)Nc3nccs3)cc2)cc1	inactive
O=C(Nc1ccc(S(=O)(=O)Nc2nccs2)cc1)c1ccc2ccccc2c1	inactive
Cc1ccc(-c2cc(C(=O)Nc3ccc4ccccc4c3)c3ccccc3n2)cc1C	inactive
CN(Cc1nccs1)S(=O)(=O)c1ccc(Nc2nc(-c3ccccc3)cs2)cc1	inactive
Cc1cc(S(=O)(=O)Nc2cnccc2C(=O)Nc2nc(-c3ccccc3)cs2)c(C)o1	23.5 µM (active)
Cc1ccc(-c2cc(C(=O)Nc3ccncc3)c3ccccc3n2)cc1C	18.7 µM (active)
N#Cc1ccccc1S(=O)(=O)Nc1cnccc1C(=O)Nc1nc(-c2ccccc2)cs1	inactive
Cc1ccc(-c2cc(C(=O)Nc3ccc(S(=O)(=O)N(C)Cc4nccs4)cc3)c3ccccc3n2)cc1C	inactive
Nc1ccc(S(=O)(=O)Nc2cnccc2C(=O)Nc2nc(-c3ccccc3)cs2)cc1	inactive
Cc1ccc(-c2cc(C(=O)Nc3ccc(S(N)(=O)=O)cc3)c3cccc(C)c3n2)cc1C	inactive
O=C(Nc1ccc(C(=O)Nc2nccs2)cc1)c1ccc2ccccc2c1	inactive
Cc1ccc(S(=O)(=O)Nc2cnccc2C(=O)Nc2nc(-c3ccc(F)cc3)cs2)cc1	20.9 µM (active)

Compound	Potency
Cc1ccc(-c2cc(C(=O)Nc3ccc(S(=O)(=O)Nc4cccnc4)cc3)c3ccccc3n2)cc1C	inactive
Cc1ccc(S(=O)(=O)Nc2cnccc2C(=O)Nc2nc(C(=O)O)cs2)cc1	inactive
Cc1ccc(S(=O)(=O)Nc2cnccc2C(=O)Nc2ccc(-c3nn[nH]n3)cc2)cc1	inactive
O=C(O)C1CCC(C(=O)Nc2ccc([S+](=O)([O-])Nc3nccs3)cc2)CC1 (stereo not given)	inactive
Cc1ccc(S(=O)(=O)Nc2cnccc2C(=O)NCCc2ccccc2)cc1	inactive
Cc1ccc(-c2csc(NC(=O)c3ccncc3NS(=O)(=O)c3ccc(C)cc3)n2)cc1	14.8 µM (active)
O=C(Nc1nc(-c2ccccc2)cs1)c1ccncc1NS(=O)(=O)c1ccc(F)cc1Cl	inactive
Cc1ccc(-c2cc(C(=O)Nc3ccc(S(C)(=O)=O)cc3)c3ccccc3n2)cc1C	inactive
Cc1ccc(-c2cc(C(=O)Nc3ccc(S(=O)(=O)O)cc3)c3ccccc3n2)cc1C	inactive
COc1cccc(S(=O)(=O)Nc2cnccc2C(=O)Nc2nc(-c3ccccc3)cs2)c1	23.5 µM (active)
O=C(Nc1nc(-c2ccccc2)cs1)c1ccncc1NS(=O)(=O)c1ccc(C(F)(F)F)cc1	inactive
Cc1ccc(S(=O)(=O)Nc2ccccc2Nc2nc(-c3ccccc3)cs2)cc1	inactive
Cc1ccc(S(=O)(=O)Nc2cc([N+](=O)[O-])ccc2C(=O)Nc2nc(-c3ccccc3)cs2)cc1	5.26 µM (active)
CC(C)(C)NC(=O)N1CCC(C(=O)Nc2ccc([S+](=O)([O-])Nc3nccs3)cc2)CC1	inactive
O=C(Nc1nc(-c2ccc(F)cc2)cs1)c1ccncc1NS(=O)(=O)c1ccccc1Cl	inactive
N#Cc1cnc(NS(=O)(=O)c2ccc(NC(=O)Cc3ccc(Cl)c(Cl)c3)cc2)s1	inactive
O=C(C[C@H]1CC[C@@H](C(=O)Nc2ccc(S(=O)(=O)Nc3nccs3)cc2)C1)c1ccccc1	inactive
COc1ccc(S(=O)(=O)Nc2cnccc2C(=O)Nc2nc(-c3ccccc3)cs2)cc1	inactive
O=C1CCCc2cc(S(=O)(=O)Nc3cnccc3C(=O)Nc3nc(-c4ccccc4)cs3)ccc2N1	inactive
COC(=O)C1=CC[C@H](c2ccc(C)cc2)N(S(=O)(=O)c2ccc(C)cc2)[C@@H]1c1ccc(C(C)(C)C)cc1	inactive

From PubChem BioAssay (NCATS)
